Measured values published in ChEMBL document CHEMBL4513216, “Probing the Open Global Health Chemical Diversity Library for Multistage-Active Starting Points for Next-Generation Antimalarials” (ACS Infect Dis, 2020).
Among all 69,000 compounds or so, about 8,600 (12%) showed an effect of 50% or more. Only a selection was taken, and strong results are over-represented in it overall.

Test system: Plasmodium berghei
Assay: Screen against P. berghei liver stage (PbLuc), transformed with Luciferase, at 10uM
Assay type: functional, HepG2
Details: tested at 10 uM

In order of falling INHIBITION:
1. Cc1ccc(-c2ncc(CNc3cnccc3CO)s2)cc1  80%
2. Cc1nn(CCC#N)c(C)c1CCC(=O)N(C)Cc1ccc(F)cc1F  78.3%
3. CN(C)CC1CN(Cc2coc(-c3ccc(Cl)cc3)n2)CCO1 (configuration not stated)  72.9%
4. CNS(=O)(=O)c1cccc(CNc2nccc(C(F)(F)F)n2)c1  71.3%
5. CC1=CC(C)(C)N(CN2C(=O)c3ccccc3C2=O)c2ccc(C)cc21  67.4%
6. CC(=O)N[C@@H]1CN(C2CCN(c3cccc(C)c3C)CC2)C[C@H]1C(C)C  66.1%
7. Cc1ccc(-c2noc(CN3CCOC(CN(C)C)C3)n2)cc1F (configuration not stated)  62.3%
8. Cc1ccc(-c2nc(CN3CCOC(CN(C)C)C3)co2)cc1 (configuration not stated)  58.5%
9. Fc1ccc(-c2nc(CN3CCOC(Cn4cccn4)C3)co2)cc1 (configuration not stated)  58%
10. COCC(=O)NCC[C@H]1CC(C)(C)Oc2ccccc21  57.5%
11. Cn1cc(CN2CC[C@@H](NS(C)(=O)=O)[C@@H]2Cc2cccnc2)cn1  54.4%
12. CS(=O)(=O)N[C@@H]1CCN(Cc2cccnc2)[C@H]1Cc1ccccc1  52%
13. CNS(=O)(=O)c1cccc(CNc2ncccn2)c1  50.5%
14. Cc1ccc(-c2nc(CN3CCOC(Cn4cccn4)C3)co2)cc1 (configuration not stated)  49.8%
15. Cc1nn(CCC#N)c(C)c1CCC(=O)N(C)C  49.5%
16. CNS(=O)(=O)c1cccc(CNc2cc(C(F)(F)F)ccn2)c1  45.4%
17. CS(=O)(=O)N[C@@H]1CCN(Cc2cccnc2)[C@H]1Cc1cccnc1  45.1%
18. CC1=CC(C)(C)N(CN2C(=O)c3ccccc3C2=O)c2ccccc21  44.6%
19. Cc1cnn(CC2CCCCN2C(=O)c2ccc3[nH]c(=O)[nH]c3c2)c1 (configuration not stated)  39.2%
20. CN(C)C(=O)C1CCN(C2CCN(CC3CC3)CC2)CC1  37.5%
21. Cn1cc(CN2CCC3(CC2)CCN(C(=O)c2cscn2)CC3)cn1  34.4%
22. CN(C)CC1CN(Cc2coc(-c3cccs3)n2)CCO1 (configuration not stated)  32.8%
23. Cc1noc(CN2CCOC(CN(C)C)C2)n1 (configuration not stated)  31.9%
24. CC(=O)N[C@@H]1CN(C2CCN(c3cccc(Cl)c3)CC2)C[C@H]1C(C)C  30.8%
25. CN(C)C[C@H]1OC[C@@H]2CCN(S(=O)(=O)c3ccccc3)C[C@@H]21  26.7%
26. O=C(c1cc[nH]n1)N1CCc2ccc(S(=O)(=O)N3CCOCC3)cc2C1  26.5%
27. COCC(=O)NCc1cc(=O)n2c(n1)CN(Cc1ccccc1)CCC2  25.8%
28. O=C(CCc1ccccc1Br)NS(=O)(=O)c1ccc2c(c1)OCCO2  25.6%
29. CN(C)CC1CN(Cc2coc(-c3ccccc3Cl)n2)CCO1 (configuration not stated)  25.3%
30. COc1ccc(-c2cnc(N)nc2C2CCCNC2)cc1 (configuration not stated)  23.9%
31. CCC(C)NC(=O)c1cc(Br)c2c(c1)OCCO2 (configuration not stated)  23.5%
32. O=C(c1ccc(Cn2cnnn2)cc1)N1CC[C@H](CO)[C@H](O)C1  22.5%
33. c1ccc(-c2nc(CN3CCOC(Cn4cccn4)C3)co2)cc1 (configuration not stated)  22.3%
34. CCCn1nccc1NC(=O)CN1CCOC(Cn2cc(C)cn2)C1 (configuration not stated)  21.9%
35. NC(=O)C1CCCN1C1CCN(C(=O)c2ccc3c(c2)OCO3)CC1 (configuration not stated)  19.9%
36. Cc1nn(CCC#N)c(C)c1CCC(=O)N(C)Cc1ccsc1  19.8%
37. CCN(CC1CCOC1)C(=O)c1ccc(-c2ccsc2)nc1C (configuration not stated)  19.7%
38. COc1ccc(N2CCN(C(=O)NC(C)c3nncn3C)CC2)cc1 (configuration not stated)  19.4%
39. CC(=O)NCC[C@H]1CC(C)(C)Oc2ccccc21  18.9%
40. CSCc1noc(CNC2CCCC(C)(C)C2)n1 (configuration not stated)  16.9%
41. CC(=O)N[C@@H]1CN(C2CCN(c3ccccc3F)CC2)C[C@H]1C(C)C  14.8%
42. Cn1ccnc1CN1CC[C@@H](NS(C)(=O)=O)[C@@H]1Cc1cccnc1  13.6%
43. CN(C)CC1CN(Cc2coc(-c3cccc(F)c3)n2)CCO1 (configuration not stated)  11.2%
44. Cc1ccc(-c2ncc(CNc3cnccc3CO)s2)o1  11.1%
45. COCC1CCN(S(=O)(=O)c2ccc(C(=O)NCC(F)F)cc2)C1 (configuration not stated)  10.6%
46. Cc1csc(N2CCCN(C(=O)CCNc3ncccn3)CC2)n1  7.12%
47. CS(=O)(=O)N[C@@H]1CCN(Cc2ccncc2)[C@H]1Cc1cccnc1  4.27%
48. COCC(=O)NCC[C@H]1CC(C)(C)Oc2ccc(OC)cc21  1.11%
49. CN(C(=O)c1ccc(C#N)cc1)c1nnc(C2CCOC2)s1 (configuration not stated)  -0.585%
50. CSC(C)C(=O)Nc1ccnn1-c1ccccc1C (configuration not stated)  -2.61%
51. COc1ccc(-n2cc3[nH][nH]c(=O)n3c2=O)cc1  -3%
52. CN(C)CC1CN(Cc2coc(-c3ccccc3)n2)CCO1 (configuration not stated)  -3.2%
53. c1cnn(C2CN(c3ncnc4[nH]ccc34)C2)c1  -4.73%
54. NS(=O)(=O)c1cccc(CNc2nccc(C(F)(F)F)n2)c1  -14.6%
55. CNS(=O)(=O)c1cccc(CNc2ccc(C#N)cn2)c1  -14.9%
56. CC(C(=O)N1CCCCC1)N1CCN(c2ncc(Cl)cn2)CC1 (configuration not stated)  -15%
57. CC(C)N(CCO)C(=O)c1cc(COc2ccc3c(c2)CCCC3)on1  -15.6%
58. O=C1Nc2ccccc2C12CCN(c1nccs1)CC2  -15.9%
59. CS(=O)(=O)N[C@@H]1CCN(Cc2cccs2)[C@H]1Cc1cccnc1  -21.4%
60. FC(F)(F)c1cccc(CNc2nccc(C(F)(F)F)n2)c1  -24.2%
61. Cc1ccc(C(=O)N2CCO[C@H]3[C@H](OCc4ccccn4)CC[C@@H]32)o1  -31.3%
62. CC(C)CN(Cc1nc2c(cnn2C)c(=O)[nH]1)CC(C)C  -33.55%
63. Clc1nc2ccccn2c1CNCC1CN(C2CC2)CCO1 (configuration not stated)  -34.4%
64. Cc1ncc(CNc2cnccc2CO)s1  -37.7%
65. CN(C)CC1CN(Cc2nc(-c3cccnc3)no2)CCO1 (configuration not stated)  -50.5%
66. Cn1cnc2c(N3CCOCC3)nc(C3CCNCC3)cc21  -76.7%
67. CCc1cnc(CNC(=O)NC2CCN(C3CCCC3)CC2)s1  -104%
